# Measurements taken from PubChem BioAssay (EPA / NIEHS).
# Results filed as inconclusive are left out. Calls of active or inactive are those of the source. The calls were made as follows, unless noted: active = hit-call score of the fitted dose curve at least 0.9, where 1 is the maximum; inactive = score below 0.9.
# Key:
# [1] = ATG_NFI_CIS: Attagene CIS-FACTORIAL HepG2 Assay for human Nuclear Factor I (NFI) (AID 2282989); conditions: HepG2 cis-regulatory reporter, NFI response element transcription; actives raise or lower the signal
# Summary of the method: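 HepG2 cells transiently transfected with cis-element-driven multiplexed reporter transcription units, dosed for 24 h. Reporter mRNA quantified by RT-PCR, fluorescent labelling, HpaI digestion and capillary electrophoresis; bidirectional fit versus DMSO baseline.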
# [2] = target: Myc proto-oncogene protein (Homo sapiens) (UniProt P01106); assay: ATG_Myc_CIS: Attagene CIS-FACTORIAL HepG2 Assay for human Myelocytomatosis (Myc) Proto-Oncogene Transcription Factor (AID 2282990); conditions: HepG2, Attagene cis-reporter transcription factor activity; actives raise or lower the signal
# Summary of the method: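 Transiently transfected HepG2 cells bearing cis-promoter reporter units for endogenous transcription factors; 24 h exposure. Reporter mRNA measured by RT-PCR, 6-FAM primer extension, HpaI cut and capillary electrophoresis; bidirectional fit relative to DMSO.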
# [3] = ATG_NF_kB_CIS: Attagene CIS-FACTORIAL HepG2 Assay for human Nuclear Factor Kappa B (NF-kB) (AID 2282991); conditions: HepG2 Attagene cis-factorial NF-kB reporter mRNA; actives raise or lower the signal
# Summary of the method: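 Endogenous transcription factor activity in HepG2 was captured via cis-regulated reporter constructs; after 24 h dosing, reporter mRNA was reverse-transcribed, amplified, fluorescently labelled and sized by capillary electrophoresis, with activity fitted bidirectionally relative to DMSO.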
# [4] = ATG_NRF2_ARE_CIS: Attagene CIS-FACTORIAL HepG2 Assay for human Nuclear Factor Erythroid 2 Related Factor 2 (NFR2) response to Antioxidant Response Elements (ARE) (AID 2282992); conditions: HepG2 Attagene ARE/NRF2 reporter, transcription factor activity; actives raise or lower the signal;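 as to AC50: reporter mRNA level measured by RT-PCR and capillary electrophoresis fluorescence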
# Summary of the method: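 Multiplexed reporter mRNA profiling in HepG2 after a 24 h chemical exposure. Curves fitted in both directions relative to DMSO negative control.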
# [5] = ATG_Oct_MLP_CIS: Attagene CIS-FACTORIAL HepG2 Assay for human Octamer-Binding Transcription Factor (Oct) (AID 2282993); conditions: HepG2 Attagene cis-factorial Oct reporter, mRNA; actives raise or lower the signal
# Summary of the method: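 HepG2 cells transiently transfected with cis-promoter-driven multiplexed reporter transcription units, dosed for 24 h. Reporter mRNA quantified by RT-PCR, fluorescent labelling, HpaI digestion and capillary electrophoresis; bidirectional fits versus DMSO baseline.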
# [6] = target: Cellular tumor antigen p53 (Homo sapiens) (UniProt P04637); assay: ATG_p53_CIS: Attagene CIS-FACTORIAL HepG2 Assay for human p53 Transcription Factor (AID 2282994); conditions: HepG2 p53 cis-element reporter, Attagene mRNA; actives raise or lower the signal
# Summary of the method: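 Multiplexed reporter mRNA assay in human HepG2 liver cells; cis-regulated units report endogenous factor activity. Values come from bidirectional curve fitting against DMSO negative control after 24 h treatment.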
# [7] = target: Retinoic acid receptor alpha (Homo sapiens) (UniProt P10276); assay: ATG_RARa_TRANS: Attagene TRANS-FACTORIAL HepG2 Assay for human Retinoic Acid Receptor alpha (RARa) (AID 2283005; active = hit-call score of the fitted dose curve at least 0.9, where 1 is the maximum;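 as to AC50: potency for increased reporter signal meaning RARa activation over DMSO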)
# Summary of the method: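 HepG2 transiently transfected with multiplex GAL4-UAS reporter units including a human RARa–GAL4 chimera; 24 h compound exposure. Reporter mRNA quantified by RT-PCR, 6-FAM labeling and capillary electrophoresis; gain of signal versus DMSO.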
# [8] = target: Nuclear receptor subfamily 1 group I member 2 (Homo sapiens) (UniProt O75469); assay: ATG_PXR_TRANS: Attagene TRANS-FACTORIAL HepG2 Assay for human Pregnane X Receptor (PXR) (AID 2283008; active = hit-call score of the fitted dose curve at least 0.9, where 1 is the maximum)
# Summary of the method: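 Measures mRNA induction of a GAL4-UAS-driven reporter in human HepG2 cells transiently expressing PXR fused to Gal4, following 24 h treatment. DMSO served as negative control and baseline.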
# [9] = target: human RAR-related Orphan Receptor beta (RORb), RORB (gene 6096) (UniProt Q92753); assay: ATG_RORb_TRANS: Attagene TRANS-FACTORIAL HepG2 Assay for human RAR-related Orphan Receptor beta (RORb) (AID 2283010; active = hit-call score of the fitted dose curve at least 0.9, where 1 is the maximum)
# Summary of the method: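 In this TRANS-format test, human HepG2 cells express chimeric NR-Gal4 fusion proteins driving GAL4-UAS reporters. After 24 h dosing, reporter transcripts are measured by fluorescent RT-PCR/capillary electrophoresis, with DMSO as negative control.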
# [10] = target: human Peroxisome Proliferator-activated Receptor delta (PPARd), PPARD (gene 5467) (UniProt Q03181); assay: ATG_PPARd_TRANS: Attagene TRANS-FACTORIAL HepG2 Assay for human Peroxisome Proliferator-activated Receptor delta (PPARd) (AID 2283002; active = hit-call score of the fitted dose curve at least 0.9, where 1 is the maximum)
# Summary of the method: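 HepG2 cells transiently transfected with GAL4-UAS multiplexed reporter units driven by exogenous chimeric NR-GAL4 proteins; 24 h compound exposure. Reporter mRNA measured by RT-PCR, 6-FAM primer extension, HpaI digestion and capillary electrophoresis; gain of signal fitted relative to DMSO.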
# [11] = target: Peroxisome proliferator-activated receptor gamma (Homo sapiens) (UniProt P37231); assay: ATG_PPARg_TRANS: Attagene TRANS-FACTORIAL HepG2 Assay for human Peroxisome Proliferator-activated Receptor-gamma (PPARg) (AID 2283007; active = hit-call score of the fitted dose curve at least 0.9, where 1 is the maximum)
# Summary of the method: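 A TRANS-format multiplexed reporter assay measures activity of an exogenous chimeric NR-Gal4 protein in HepG2 cells. After 24 h of chemical exposure, reporter transcripts are amplified, fluorescently labelled and sized by capillary electrophoresis, with gain of signal scored against DMSO.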
# [12] = target: human Retinoic Acid Receptor beta (RARb), RARB (gene 5915) (UniProt P10826); assay: ATG_RARb_TRANS: Attagene TRANS-FACTORIAL HepG2 Assay for human Retinoic Acid Receptor beta (AID 2283004; active = hit-call score of the fitted dose curve at least 0.9, where 1 is the maximum)
# Summary of the method: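 Fluorescent capillary-electrophoresis detection of GAL4-UAS reporter mRNA defines the endpoint, with induction over DMSO-treated wells scored as activity. Transiently transfected human hepatoma HepG2 cells expressing exogenous NR–Gal4 proteins are exposed to test chemicals for 24 h.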
# [13] = target: human Retinoic Acid Receptor gamma (RARg), RARG (gene 5916) (UniProt P13631); assay: ATG_RARg_TRANS: Attagene TRANS-FACTORIAL HepG2 Assay for human Retinoic Acid Receptor gamma (RARg) (AID 2283009; active = hit-call score of the fitted dose curve at least 0.9, where 1 is the maximum)
# Summary of the method: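 HepG2, RARg-GAL4 TRANS system, 24 h exposure; reporter mRNA by RT-PCR + CE fluorescence; increase over DMSO.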
# Peroxisome proliferator-activated receptor gamma (Homo sapiens), sequence (P37231 whole entry, looked up, the tested form may be a part): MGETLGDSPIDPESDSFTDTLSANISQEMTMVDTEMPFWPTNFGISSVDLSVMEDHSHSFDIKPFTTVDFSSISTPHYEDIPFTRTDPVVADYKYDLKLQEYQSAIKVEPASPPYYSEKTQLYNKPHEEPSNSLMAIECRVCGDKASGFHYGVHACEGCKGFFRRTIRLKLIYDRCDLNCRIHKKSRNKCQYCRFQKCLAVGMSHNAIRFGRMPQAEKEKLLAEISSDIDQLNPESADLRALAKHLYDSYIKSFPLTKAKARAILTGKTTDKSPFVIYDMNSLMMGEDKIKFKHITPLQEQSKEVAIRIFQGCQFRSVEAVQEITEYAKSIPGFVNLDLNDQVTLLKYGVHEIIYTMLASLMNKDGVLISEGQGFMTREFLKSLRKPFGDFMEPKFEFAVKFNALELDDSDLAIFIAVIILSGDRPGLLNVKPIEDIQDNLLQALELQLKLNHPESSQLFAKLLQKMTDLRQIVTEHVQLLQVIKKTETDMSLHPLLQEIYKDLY
# Cellular tumor antigen p53 (Homo sapiens), sequence (P04637 whole entry, looked up): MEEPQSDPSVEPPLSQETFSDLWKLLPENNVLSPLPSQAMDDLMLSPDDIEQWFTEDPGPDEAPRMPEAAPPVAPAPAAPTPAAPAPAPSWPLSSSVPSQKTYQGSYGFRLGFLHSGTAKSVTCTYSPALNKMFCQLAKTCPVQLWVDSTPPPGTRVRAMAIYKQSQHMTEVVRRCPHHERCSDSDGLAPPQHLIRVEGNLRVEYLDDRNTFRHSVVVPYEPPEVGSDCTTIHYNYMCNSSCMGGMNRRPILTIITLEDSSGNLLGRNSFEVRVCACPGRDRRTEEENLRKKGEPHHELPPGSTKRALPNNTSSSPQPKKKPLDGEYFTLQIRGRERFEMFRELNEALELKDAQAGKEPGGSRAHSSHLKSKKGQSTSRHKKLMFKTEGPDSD
# human Retinoic Acid Receptor beta (RARb), RARB (gene 5915), sequence (P10826 whole entry, looked up, the tested form may be a part): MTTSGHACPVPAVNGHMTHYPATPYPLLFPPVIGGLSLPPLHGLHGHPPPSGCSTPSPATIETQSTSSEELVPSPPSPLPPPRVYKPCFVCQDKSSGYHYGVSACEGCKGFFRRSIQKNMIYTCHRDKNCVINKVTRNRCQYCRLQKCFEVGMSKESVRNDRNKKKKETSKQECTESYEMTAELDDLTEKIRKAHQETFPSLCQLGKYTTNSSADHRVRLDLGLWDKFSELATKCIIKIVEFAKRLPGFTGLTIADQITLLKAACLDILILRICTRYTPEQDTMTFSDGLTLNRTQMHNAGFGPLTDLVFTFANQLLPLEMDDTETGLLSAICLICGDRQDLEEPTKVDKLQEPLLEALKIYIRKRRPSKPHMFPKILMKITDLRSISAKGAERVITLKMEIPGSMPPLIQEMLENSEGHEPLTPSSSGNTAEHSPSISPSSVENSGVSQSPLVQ
# Retinoic acid receptor alpha (Homo sapiens), sequence (P10276 whole entry, looked up, the tested form may be a part): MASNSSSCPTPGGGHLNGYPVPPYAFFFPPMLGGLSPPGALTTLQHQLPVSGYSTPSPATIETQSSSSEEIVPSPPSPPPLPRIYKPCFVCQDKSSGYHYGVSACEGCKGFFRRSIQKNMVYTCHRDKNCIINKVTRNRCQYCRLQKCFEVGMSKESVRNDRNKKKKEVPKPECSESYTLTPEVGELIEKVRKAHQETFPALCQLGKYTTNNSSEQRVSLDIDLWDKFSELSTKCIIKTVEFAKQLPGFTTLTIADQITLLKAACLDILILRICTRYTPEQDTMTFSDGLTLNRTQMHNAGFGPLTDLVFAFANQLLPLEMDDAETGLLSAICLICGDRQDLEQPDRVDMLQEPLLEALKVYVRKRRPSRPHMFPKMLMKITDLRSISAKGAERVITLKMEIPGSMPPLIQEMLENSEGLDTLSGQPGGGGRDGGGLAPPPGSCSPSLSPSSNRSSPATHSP
# Nuclear receptor subfamily 1 group I member 2 (Homo sapiens), sequence (O75469 whole entry, looked up, the tested form may be a part): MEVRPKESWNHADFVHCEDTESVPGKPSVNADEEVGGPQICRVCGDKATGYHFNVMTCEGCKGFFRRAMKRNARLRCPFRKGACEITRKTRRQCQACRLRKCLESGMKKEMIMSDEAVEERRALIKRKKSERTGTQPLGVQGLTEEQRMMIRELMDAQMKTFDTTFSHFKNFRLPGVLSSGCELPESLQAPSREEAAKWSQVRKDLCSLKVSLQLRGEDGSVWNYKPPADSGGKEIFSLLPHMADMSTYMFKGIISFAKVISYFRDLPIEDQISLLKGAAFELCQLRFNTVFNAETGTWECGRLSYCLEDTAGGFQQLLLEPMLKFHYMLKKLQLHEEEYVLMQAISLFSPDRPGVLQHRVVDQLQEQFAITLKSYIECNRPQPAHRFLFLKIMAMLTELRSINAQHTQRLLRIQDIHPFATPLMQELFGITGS
# Myc proto-oncogene protein (Homo sapiens), sequence (P01106 whole entry, looked up): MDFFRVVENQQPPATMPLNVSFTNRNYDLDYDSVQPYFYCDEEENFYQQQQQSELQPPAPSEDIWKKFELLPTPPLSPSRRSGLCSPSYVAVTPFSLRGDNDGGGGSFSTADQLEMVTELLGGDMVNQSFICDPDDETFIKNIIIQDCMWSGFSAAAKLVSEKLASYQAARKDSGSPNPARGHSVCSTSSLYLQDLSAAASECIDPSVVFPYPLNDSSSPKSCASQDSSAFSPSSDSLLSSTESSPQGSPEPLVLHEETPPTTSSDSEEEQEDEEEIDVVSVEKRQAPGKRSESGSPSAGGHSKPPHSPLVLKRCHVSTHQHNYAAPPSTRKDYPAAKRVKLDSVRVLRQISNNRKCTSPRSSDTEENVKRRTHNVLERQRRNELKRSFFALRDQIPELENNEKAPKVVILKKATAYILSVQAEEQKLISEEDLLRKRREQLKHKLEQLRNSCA
# human Retinoic Acid Receptor gamma (RARg), RARG (gene 5916), sequence (P13631 whole entry, looked up, the tested form may be a part): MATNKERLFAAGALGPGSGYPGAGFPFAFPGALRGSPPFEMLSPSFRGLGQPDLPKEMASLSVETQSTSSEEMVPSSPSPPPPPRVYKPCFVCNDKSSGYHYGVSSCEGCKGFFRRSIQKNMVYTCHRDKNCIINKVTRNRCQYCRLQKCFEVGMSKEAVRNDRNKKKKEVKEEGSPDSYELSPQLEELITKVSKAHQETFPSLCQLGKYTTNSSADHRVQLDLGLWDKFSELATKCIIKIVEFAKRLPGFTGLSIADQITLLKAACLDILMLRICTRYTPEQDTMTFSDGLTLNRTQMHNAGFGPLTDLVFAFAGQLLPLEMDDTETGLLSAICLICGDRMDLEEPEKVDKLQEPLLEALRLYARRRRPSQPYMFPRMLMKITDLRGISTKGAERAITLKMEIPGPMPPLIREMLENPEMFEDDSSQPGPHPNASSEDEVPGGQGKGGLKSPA
# human Peroxisome Proliferator-activated Receptor delta (PPARd), PPARD (gene 5467), sequence (Q03181 whole entry, looked up, the tested form may be a part): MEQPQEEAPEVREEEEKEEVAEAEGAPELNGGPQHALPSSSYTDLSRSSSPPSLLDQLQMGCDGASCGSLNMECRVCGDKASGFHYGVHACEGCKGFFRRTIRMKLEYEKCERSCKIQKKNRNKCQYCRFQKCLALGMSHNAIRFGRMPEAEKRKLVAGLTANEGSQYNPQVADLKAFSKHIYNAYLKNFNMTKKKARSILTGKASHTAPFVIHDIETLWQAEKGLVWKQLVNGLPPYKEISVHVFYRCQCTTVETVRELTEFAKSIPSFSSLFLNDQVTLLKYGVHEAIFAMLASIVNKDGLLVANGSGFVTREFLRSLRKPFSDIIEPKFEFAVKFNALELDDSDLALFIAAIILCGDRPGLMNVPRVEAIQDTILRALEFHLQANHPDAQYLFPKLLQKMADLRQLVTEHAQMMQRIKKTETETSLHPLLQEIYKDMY
# human RAR-related Orphan Receptor beta (RORb), RORB (gene 6096), sequence (Q92753 whole entry, looked up, the tested form may be a part): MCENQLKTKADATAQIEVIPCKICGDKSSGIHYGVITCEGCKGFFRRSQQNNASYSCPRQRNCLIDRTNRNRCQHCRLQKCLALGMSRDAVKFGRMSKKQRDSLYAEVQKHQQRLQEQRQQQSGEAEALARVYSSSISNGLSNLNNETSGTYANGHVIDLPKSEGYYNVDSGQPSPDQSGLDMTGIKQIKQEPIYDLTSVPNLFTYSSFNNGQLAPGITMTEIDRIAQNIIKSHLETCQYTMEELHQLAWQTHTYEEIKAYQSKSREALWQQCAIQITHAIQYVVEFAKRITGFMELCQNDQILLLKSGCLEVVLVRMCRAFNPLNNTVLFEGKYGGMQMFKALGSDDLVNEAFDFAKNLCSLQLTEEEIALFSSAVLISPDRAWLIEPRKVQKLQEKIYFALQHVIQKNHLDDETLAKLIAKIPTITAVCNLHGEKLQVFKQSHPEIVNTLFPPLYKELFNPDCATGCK
smiles,measurement,setting,value
O=C(O)COCC(=O)O,outcome,[1],inactive
same,outcome,[2],inactive
same,outcome,[3],inactive
same,outcome,[4],inactive
same,outcome,[5],inactive
same,outcome,[6],inactive
same,outcome,[7],inactive
same,outcome,[8],inactive
same,outcome,[9],inactive
CCCCCc1ccco1,outcome,[1],inactive
same,outcome,[2],inactive
same,AC50,[3],54.2 µM (active)
same,AC50,[4],31.9 µM (active)
same,outcome,[5],inactive
same,outcome,[6],inactive
same,outcome,[10],inactive
same,AC50,[11],4.11 µM (active)
same,AC50,[8],2.75 µM (active)
CCC(Cl)C(Cl)C(Cl)CC(Cl)C(Cl)C(C)Cl (stereo not drawn),outcome,[1],inactive
same,outcome,[2],inactive
same,outcome,[3],inactive
same,AC50,[4],43.4 µM (active)
same,outcome,[5],inactive
same,outcome,[6],inactive
same,outcome,[10],inactive
same,AC50,[11],22.3 µM (active)
same,AC50,[8],1.74 µM (active)
C=CCCC(=O)/C=C/C1C(C)=CCCC1(C)C (stereo not drawn),outcome,[1],inactive
same,outcome,[2],inactive
same,outcome,[3],inactive
same,AC50,[4],110 µM (active)
same,outcome,[5],inactive
same,outcome,[6],inactive
same,AC50,[11],24.4 µM (active)
same,AC50,[8],2.37 µM (active)
CCCCC1CCC(O)CC1 (stereo not drawn),outcome,[1],inactive
same,outcome,[2],inactive
same,outcome,[3],inactive
same,outcome,[4],inactive
same,outcome,[5],inactive
same,outcome,[6],inactive
same,outcome,[10],inactive
same,outcome,[12],inactive
same,outcome,[7],inactive
same,outcome,[11],inactive
same,outcome,[8],inactive
same,outcome,[13],inactive
CC(C)CCCCCCc1ccc(OCCOCCO)cc1,outcome,[1],inactive
same,outcome,[2],inactive
same,outcome,[3],inactive
same,outcome,[4],inactive
same,outcome,[5],inactive
same,outcome,[6],inactive
same,outcome,[12],inactive
same,AC50,[7],10.2 µM (active)
same,outcome,[8],inactive
same,outcome,[13],inactive
COC(C)(C)CCCC(C)CC=O (stereo not drawn),outcome,[1],inactive
same,outcome,[2],inactive
same,outcome,[3],inactive
same,outcome,[4],inactive
same,outcome,[5],inactive
same,outcome,[6],inactive
same,outcome,[7],inactive
same,outcome,[11],inactive
same,outcome,[8],inactive
OCCCCC(O)CO (stereo not drawn),outcome,[1],inactive
same,outcome,[2],inactive
same,outcome,[3],inactive
same,outcome,[4],inactive
same,outcome,[5],inactive
same,outcome,[6],inactive
same,outcome,[12],inactive
same,outcome,[7],inactive
same,outcome,[8],inactive
same,outcome,[9],inactive
O=C(O)c1cccnc1C(=O)O,outcome,[1],inactive
same,outcome,[2],inactive
same,outcome,[3],inactive
same,outcome,[4],inactive
same,outcome,[5],inactive
same,outcome,[6],inactive
same,outcome,[12],inactive
same,outcome,[7],inactive
same,outcome,[13],inactive
CCOC(=O)C1OC1c1ccccc1 (stereo not drawn),outcome,[1],inactive
same,outcome,[2],inactive
same,AC50,[3],47 µM (active)
same,outcome,[4],inactive
same,outcome,[5],inactive
same,AC50,[6],64.4 µM (active)
same,outcome,[11],inactive
same,outcome,[8],inactive
